Laboratory results taken from PubChem BioAssay (NCI).
About 83,000 compounds went through this panel and 20% of them were active in at least one assay; those are over-represented in the sample as a whole.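 How to read the values: 0–100, growth inhibition (40 = 60% inhibited); 0, no net growth; -100 to 0, cell death (-40 = 40% of starting cells died; -100 = all dead).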 The source made the active and inactive calls. The calls were made as follows: active = growth percent below 10; inactive = the rest.

system: MDA-MB-468 breast; experiment: NCI-60 one-dose screen, 48 h (100 = growth as untreated, 0 = no growth, -100 = all killed); settings: 10 µM unless noted

SMILES | growth
N#Cc1nc(-c2ccccc2)oc1S(=O)(=O)NCC(c1ccc(Cl)cc1)N1CCCCC1 (stereo not given) | 41.4% (inactive)
CCCN(CCC)CN(CCC)CCC | 106% (inactive)
O=C(C[n+]1ccnc2ccccc21)c1ccc(O)c(O)c1 | 3.88% (active)
Cc1ccc(-n2cc(/C=C/C(=O)c3ccc(S(C)(=O)=O)cc3)c(-c3ccc(S(C)(=O)=O)cc3)n2)cc1 | 106% (inactive)
O=[N+]([O-])c1ccc(N/N=C\c2ccccc2[N+](=O)[O-])nc1 | 114% (inactive)
COc1ccc(-c2cc(/C=C/C(=O)c3ccc(OC)c(OC)c3)[nH]n2)cc1 | 21.4% (inactive)
COc1ccc(Nc2nc(Nc3cc(C)[nH]n3)c3cc(OC)c(OC)cc3n2)cc1 | -69.9% [20 µM] (active)
N#C/C(=C\C=C\c1ccc(-c2cc(Cl)ccc2Cl)o1)c1nc2ccccc2s1 | 109% (inactive)
CCOC(=O)[C@]1(Br)CC[C@@]1(Br)C(=O)OCC | 44.9% (inactive)
S=c1nn[nH]c2ccccc12 | 117% (inactive)
CC(C(=O)O)N1C(N)=NNC1c1ccccc1O (stereo not given) | 104% (inactive)
Cc1ccc(O)c(NC(=O)c2ccc(CNc3ccnc(C(F)(F)F)c3)cc2)c1 | 76.4% (inactive)
Cc1ccc(NC(=O)CSc2nnc3n(Cc4ccccc4)c(=O)c4c(C)c(C(N)=O)sc4n23)cc1 | 107% (inactive)
COc1ccc(-c2nc3ccccn3c2-c2nc3ccc(Cl)cc3[nH]2)cc1 | 77.7% (inactive)
O=C(CCCCCCCn1cc(-c2cccnc2)nn1)Nc1ccccc1-c1ccccc1 | 48.2% (inactive)
OCC1C2C=CC(C2)C1CO (stereo not given) | 98.4% (inactive)
COc1ccc2c(c1)C(=O)c1c-2c(OCCN2CCCCC2)nc2ccc(OC)cc12 | -10.6% (active)
NC(N)=Nc1ccc(S(=O)(=O)O)cc1 | 114% (inactive)
COc1ccc(C(=O)C(C)Br)cc1OC (stereo not given) | 77.6% (inactive)
O=C(Nc1ccccc1)Nc1cccc(Oc2nnc(Cl)c3ccccc23)c1 | 0.467% (active)

SMILES | growth
Clc1ccc2c(NCCCNc3nc(-n4ccnc4)nc4ccccc34)ccnc2c1 | 53.3% (inactive)
Cc1ccc(NC(=O)Cn2nncc2CN2C(=O)CSC2=O)cc1C | 95.5% (inactive)
NC(=O)c1c(NC(=O)c2ccc(F)cc2F)sc2c1CCC(=O)C2 | 81.7% (inactive)
Cc1ccc(S(=O)(=O)N2CCc3ccccc3CC2)cc1 | -4.8% (active)
CCCCn1c(=O)[nH]c2c(c1=O)C(c1ccc(Cl)cc1)c1c([nH]c(=O)n(CCCC)c1=O)N2 | 108% (inactive)
NC(=O)c1c(Nc2ccccc2)nn2cc(-c3nc4ccccc4s3)c(N)nc12 | 101% (inactive)
CN(C)c1ccc(/C=N/Nc2nc(N/N=C/c3ccc(N(C)C)cc3)nc(N3CCOCC3)n2)cc1 | 97.8% (inactive)
O=C(NCCNc1cc(-c2cn(-c3ccccc3)nc2-c2cccc(O)c2)ccn1)Nc1cc(C(F)(F)F)cc(C(F)(F)F)c1 | 93.6% (inactive)
NC[C@@](O)(c1ccc(Cl)cc1)c1ccc(-c2cn[nH]c2)cc1 | -40.9% (active)
O=C1CCC2=C3C4CCCCC4C(=O)C4CCCC(OC2C1)C34 (stereo not given) | 33.3% (inactive)
Nc1ncnc2c1C(c1ccc(Br)cc1)c1sc3c(F)cccc3c1O2 (stereo not given) | 103% (inactive)
CN1CCN(C(=O)[C@@]2(C)CC[C@]3(C)CC[C@]4(C)C(=CC[C@@H]5[C@@]6(C)CC[C@H](OC(=O)c7cccnc7)C(C)(C)[C@@H]6CC[C@]54C)[C@@H]3C2)CC1 | 92.6% (inactive)
Cc1ccc(CCC(=O)Nc2ncc(Cc3cc(Cl)ccc3Cl)s2)o1 | 7.55% (active)
CCOc1cccc(-c2nc(N)nc(Nc3ccccc3SSc3ccccc3Nc3nc(N)nc(-c4cccc(OCC)c4)n3)n2)c1 | 107% (inactive)
O=C(Nc1ccc(Oc2cccc(Cl)c2)c(Cl)c1)c1cnccn1 | 0.426% (active)
CCCCCCCCCCCCCCCCNC(=O)Nc1ccc2ccccc2c1 | 94.3% (inactive)
CC(=O)Cc1cc(-c2cc(CC(C)=O)[nH]n2)n[nH]1 | 103% (inactive)
CCN(CC)CCOC(=O)Nc1c(C(C)C)cccc1C(C)C | 97.3% (inactive)
CN1CCN(c2ccc(C(=O)Nc3cccc(-c4cn(-c5ccc(S(N)(=O)=O)cc5)nn4)c3)cc2C(F)(F)F)CC1 | 68.9% (inactive)
CC1=C(C#N)C(=O)NC(C)C1 (stereo not given) | 108% (inactive)
